Myc binder – binders of human c-Myc, primary screen, biochemical, small molecule microarray, anti-His fluorescence; hit rate 1.5% among 17,000; His-c-Myc binding; calls only; AID 624141, 2012; Myc proto-oncogene protein (Homo sapiens), P01106;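 active = spot fluorescence over background with P-value below 7% in all four replicate spots, showing protein binding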;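 note: score is binary with 100 for all four spots passing and 0 otherwise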
p53 mut binder – binders of human mutant p53, primary screen, biochemical, small molecule microarray, anti-GST fluorescence; mutant tumor protein p53 (GST-tagged), Homo sapiens; small molecule microarray binding; calls only; hit rate 0.4% among 17,000; AID 624136, 2012;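 active = compounds whose four printed spots each glow above background more than chance allows, each with a p-value under 7%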
NFkB SMM – binders of NF-kB p50 subunit, primary screen, biochemical, small molecule microarray, anti-His fluorescence; Nuclear factor NF-kappa-B p105 subunit (Homo sapiens), P19838; anti-His fluorescence binding; calls only; hit rate 1.3% among 17,000;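 active = spot fluorescence over background significantly raised, with a chance value under 7% in all four replicate spots of the compound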;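 note: probe protein is his-tagged human p50 processed subunit at 1 µg/ml; raw spot fluorescence signals with no normalization applied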
Target sequence (P19838 1-433 limits assumed): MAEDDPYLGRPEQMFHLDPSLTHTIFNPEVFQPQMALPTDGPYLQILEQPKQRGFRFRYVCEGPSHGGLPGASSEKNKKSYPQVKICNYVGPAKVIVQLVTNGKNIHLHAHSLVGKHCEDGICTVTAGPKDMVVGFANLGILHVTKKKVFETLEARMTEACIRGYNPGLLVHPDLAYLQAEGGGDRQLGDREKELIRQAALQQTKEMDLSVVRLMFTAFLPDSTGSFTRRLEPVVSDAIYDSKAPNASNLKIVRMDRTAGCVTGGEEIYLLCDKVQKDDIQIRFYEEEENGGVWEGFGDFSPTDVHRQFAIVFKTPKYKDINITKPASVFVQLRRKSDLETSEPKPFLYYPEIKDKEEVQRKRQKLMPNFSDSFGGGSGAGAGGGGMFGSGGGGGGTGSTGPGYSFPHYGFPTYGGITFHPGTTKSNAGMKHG
STAT3 binder – STAT3 binders, primary screen, biochemical, small molecule microarray, single point, set 2; Signal transducer and activator of transcription 3 (Homo sapiens), P40763; His-STAT3 binding, anti-His fluorescence; calls only; hit rate 0.2% among 17,000;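 active = compounds whose four printed spots each show fluorescence over background unusually high for their array block, chance value under 7%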
Active calls of the source: *; i = inactive; + = active, no number. Only some compounds are listed: those with a hit (about 2.1% of all), similar ones and a draw of the others.

SMILES	Myc binder	p53 mut binder	NFkB SMM	STAT3 binder
NCCCN(Cc1ccco1)C1CCCC1	+	i	i	i
Cn1c2ccccc2c2nnc(SCCN3CCCCC3)nc21	+	i	i	i
O=C(CCc1ccc(O)cc1)CC(CCc1ccc(O)cc1)O[C@@H]1OC[C@@H](O)[C@H](O)[C@H]1O (some centres undefined)	i	i	i	i
C[C@@H]1CN([C@@H](C)CO)C(=O)c2cc(NC(=O)c3ccncc3)ccc2O[C@@H](C)CCCCO[C@H]1CN(C)C(=O)CCC(F)(F)F	i	i	i	i
C[C@@]12C[C@@H](c3ccoc3)OC(=O)[C@H]1CC[C@@]1(C)C(C(=O)O)=CCC[C@@H]21	i	i	i	i
CC1OC(c2cc3oc(-c4ccccc4)cc(=O)c3c(O)c2O)CC(O)C1O (centres undefined)	i	i	i	i
Cc1cc(S(=O)(=O)NC2CCCCC2)ccc1OCC(=O)O	+	i	i	i
C=CC[C@@]12N=C(c3ccc(OCCCO)cc3)O[C@@H]1c1ccccc1CN(Cc1ccccc1)C2=O	i	i	i	i
CC(C)NC(=O)Nc1ccc2c(c1)C(=O)N([C@H](C)CO)C[C@@H](C)[C@H](CN(C)Cc1ccccc1)OCCCC[C@H](C)O2	i	i	i	i
COc1ccccc1NC(=O)c1c(C)nc(Nc2nc3ccccc3o2)nc1C	i	i	i	i
COc1c(Cl)cc(Cl)cc1CNCCNCC(C)O (centres undefined)	i	+	i	+
C[C@H]1CN([C@@H](C)CO)C(=O)c2cccc(NC(=O)NC3CCCCC3)c2O[C@@H]1CN(C)C(=O)Nc1ccc(C(F)(F)F)cc1	+	i	+	i
[O-]/[N+](=N\OCCBr)N1CCCC1	i	i	i	i
O=C1c2ccccc2C(=O)N1C1CCN(Cc2ccc(OCCO)cc2)CC1	i	i	i	i
c1ccc(Cn2c(SCCN3CCOCC3)nc3ccccc32)cc1	+	i	i	i
COCCNS(=O)(=O)c1ccc(Cl)c(Cl)c1OC	i	i	i	i
CCc1cccc(C)c1NC(=O)CSc1nnc(C)n1-c1ccc(F)cc1	i	i	i	i
Cc1cc2nc3c(=O)[nH]c(=O)nc-3n(C)c2cc1C=O	+	i	i	i
COC(=O)c1ccc(CSc2n[nH]c(-c3ccccc3OC)n2)o1	i	i	i	i
COc1ccc(S(=O)(=O)Nc2cccc3c2O[C@H](CN(C)Cc2ccc(C(F)(F)F)cc2)[C@@H](C)CN([C@@H](C)CO)C3=O)cc1	i	i	i	i
C[C@@H]1CN([C@H](C)CO)C(=O)c2cccc(NC(=O)Nc3ccc(C(F)(F)F)cc3)c2O[C@H]1CN(C)C(=O)NC1CCCCC1	+	i	+	+
COc1ccc(OCC(=O)Nc2ccccc2-c2nc3ccccc3s2)cc1	i	i	i	i
C[C@H]1CCCCO[C@H](CN(C)Cc2ccncc2)[C@@H](C)CN([C@@H](C)CO)C(=O)c2cc(NC(=O)Nc3ccccc3)ccc2O1	i	i	i	i
CC(C)NC(=O)Nc1ccc2c(c1)C(=O)N([C@@H](C)CO)C[C@H](C)[C@@H](CN(C)C(=O)Nc1ccccc1)OCCCC[C@@H](C)O2	+	i	+	i
O=C(NCc1ccccc1)[C@@]1(Cc2ccccc2)N=C(c2ccc(OCCCO)cc2)O[C@H]1c1ccccc1	i	+	i	i
SMILES	Myc binder	p53 mut binder	NFkB SMM	STAT3 binder
Cc1cc(Cl)ccc1OC(C)C(=O)Nc1ccc(C(=O)Nc2ccccc2C(=O)O)cc1 (centres undefined)	+	i	i	i
O=C(CN1C(=O)c2ccccc2C1=O)Oc1ccc(C(=O)Nc2ccccc2)cc1	i	i	i	i
COc1ccccc1CN1CCN(Cc2cccnc2)CC1	+	i	i	i
COc1ccccc1C1C(C(=O)c2ccco2)C(=O)C(=O)N1c1cc(C)on1 (centres undefined)	i	i	i	i
C[C@H](CO)N1C[C@H](C)[C@H](CN(C)C(=O)CCC(F)(F)F)OCCCC[C@H](C)Oc2ccc(NC(=O)c3ccncc3)cc2C1=O	+	i	+	i
C[C@H](CO)N1C[C@H](C)[C@H](CN(C)C(=O)Nc2ccc(C(F)(F)F)cc2)OCCCC[C@H](C)Oc2ccc(NS(C)(=O)=O)cc2C1=O	i	i	i	i
Cc1nccn1CC(O)COc1ccccc1Br (centres undefined)	i	i	i	i
Cc1noc(C)c1S(=O)(=O)N(C)C[C@@H]1OCCCC[C@@H](C)Oc2ccc(N(C)C)cc2C(=O)N([C@H](C)CO)C[C@H]1C	+	i	+	i
COc1ccc(OC)c(-c2nc(C)sc2CC(=O)O)c1	i	i	i	i
CCc1nnc(SCC(=O)Nc2cccc([N+](=O)[O-])c2)o1	i	i	i	i
C=CCNC(=O)[C@H]1[C@@H]2C(=O)O[C@@H](c3ccccc3)[C@@H](c3ccccc3)N2[C@@H](c2ccc(OCCO)cc2)[C@]12C(=O)N(C(=O)OCCOC)c1ccc(C#CCC(C(=O)OC)C(=O)OC)cc12	i	i	i	i
O=C(CCN1C(=O)C2C3C=CC(C3)C2C1=O)Nc1cccc2ccccc12 (centres undefined)	i	i	i	i
O=C(O)CCC(=O)Nc1ccccc1C(=O)O	+	i	i	i
CC(C)=CCN(C(=O)C#Cc1ccccc1)[C@H](CO)c1ccccc1	i	i	+	i
COC(=O)[C@H]1CC[C@H](OC(C)=O)[C@]2(C)CC[C@@H](C(C)C)[C@@H](OC(=O)/C=C/c3ccccc3)C12 (some centres undefined)	+	i	+	i
C[C@H](CO)N1C[C@H](C)[C@H](CN(C)Cc2ccncc2)OCCCC[C@H](C)Oc2ccc(NC(=O)Nc3ccccc3)cc2C1=O	i	+	i	+
Cc1cccc(C)c1OCC(=O)Nc1ccccc1C(=O)NC1CCCCC1	i	i	i	i
CCOC(=O)Cc1cc(=O)[nH]c(Nc2nc3ccccc3o2)n1	i	+	i	i
Cc1noc(C)c1S(=O)(=O)N(C)C[C@H]1OCCCC[C@H](C)Oc2ccc(N(C)C)cc2C(=O)N([C@@H](C)CO)C[C@@H]1C	i	+	i	i
C=CC[C@@]1(C(=O)N(C)C)N=C(c2ccc(OCCCO)cc2)O[C@@H]1c1ccccc1	i	i	i	i
